From the supplement of paper PMC6555819

Tested on: VDR:RXRa (NR concentration 270 nM, RXRa partner concentration 90 nM)
Test: PBM binding z-score (relative to random genomic background probes); higher = stronger binding; sequences stand for … in GC…GCGATTGACAGCGTAGAATGAAGG
Description: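 Protein-binding microarray (Agilent 4x180K custom design, double-stranded 60-nt probes: 5' GC cap, 34-nt variable region, 24-nt constant primer region; full probe sequence given). Purified or IVT nuclear receptor:RXRα heterodimers (3:1 NR:RXRα, mostly 270:90 nM) or homodimers were incubated for 1 h in PBS with 2% milk and no ligand, then detected with Alexa488 antibodies. Fluorescence from o1-orientation probes (~5 replicates averaged) was converted to z-scores against 500 random hg19 background probes. Variable regions are seed direct-repeat (DR0–DR5) sites, all their single-nucleotide variants and half-site ablations.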

Sequence	PBM binding z-score
TTAGCAAGGTGAAGGTCGTTGATCCCTCTGTAGA	0.964
ATATGTAAGTTATCGGGTCATTCAGTTTGCGCAT	4.93
CCTGCTAGCTCATGGTCAGCTAATCTACAGTATG	-0.366
GCTGCTACGTCAACTGATGGTCAGCTAAAGCTCG	-0.617
TCATATAGGGAAAGGTGAAAGTCGAACGATATGA	0.965
ATATGTAGGTTAAGGGTGATTCAGGTTGGTTCGC	1.68
CCTTACGGGTCAAGGTTCTAGCACGGGTGGTACG	3.1
CAAACTAGGTCAAGGTCAATGTCGGTTTGTGCCA	4.81
TCTAGTTGGTCAAAGGTCAGACACTCGAAATGCG	4.09
TAGCCTAGGTCATGCGGGCCAGTAGAGTGTCGGC	2.95
CCGACTGGGGCAAAAGTTACCATACTCAGTACGA	-0.267
CGTCAATGTTCAAGGTAACGTAACAGAAAGCAGC	0.0627
CGTCCAAGGTCAATGCTAGGTCAGTAAAAGCATT	4.76
ATCGAAAGGTCGAAGGTGAGTATCCCCACCCGAA	2.53
CAAACTAGGTCAAGGTCAAAGTTGGTTTGTGCCA	5.16
CCTTCTGGGCCACGAAAGGTCATTGATTCAGTGA	4.28
CCGACTGGAGCAAAGGTTACCATACTCAGTACGA	1.17
ATCTCTAGGTAACAAGTTCTGTGAAAGAGAGGAC	0.359
TCTAGCAGGCCAGAGGGTCAGTCAAGAGGTACGG	0.113
GCTATTAGTTCAAAGGGCAACCGAATGATTCTCG	2.63

Sequence	PBM binding z-score
TGTATGAGGTTATAAGATCAGGGAACGTTGCAAA	1.26
TCGAGTAGGTTAGTCCGGGCATTCAGCCAACATA	0.223
CTCTAAAGGTCGGTTGAGGTGAGTATACGGATAA	2.42
CGTCCAAGGTCAGAGGTCAGTGAAGAGATGACGG	5.16
TAGCCTATGTCATGGGCCAGTATACCACGCGAAC	-0.365
CCTGCCAGGTCATGGTCAGCTAATCTACAGTATG	2.65
TGTCAAAGTTCAAAGGTAACGTTAGTATCCACAC	4.9
CCTTACGGATCACTGACAGGTTATAGCATTTGGA	0.456
CAAACTAGGTCTAGAGGTCAAAGTCCGCTTCCCG	4.93
CCTATTAGTTGACCATAAGGACAACCGAAGCTCG	1.07
ATATGTAGGTTATCGGCTCATTCAGTTTGCGCAT	0.802
GATACAGGGTCAGCTAGAGGCCATAGTATGGAAA	4.05
TCATATAGGAAAACAGGTGAAAGTCCGTAAGTTA	1
TCACCAAGGTGAAGGTCGTTGATCCCTCTGTAGA	1.34
GCACGGAGGACAAGGTCAGAGCTTTGTCCGTAGA	1.34
GCGACTGGGGCATCCGCAGGTTACCATAACTTAA	-0.12
TCTATTAGTTGAAGAGCAACCGACGAGTCCGTTT	0.538
CCTGCTAGGTCAATGGCCAGCTAAAGCAGCTCGC	0.561
CAGCCTATGTCAGGGCCAGTATAGGAGGAACGTT	-0.493
AGAATGAGGTTAAGAGCAGGGAAACAGAATACAT	0.967
